Bioassay records deposited in PubChem by National Center for Advancing Translational Sciences (NCATS).
The full list was thinned out, with hits kept by preference.
HT1080 IDH1KD tx: toxicity to HT-1080 IDH1 knockdown cells (counter line); HT-1080 IDH1 knockdown viability, ATP luminescence, 48 h; AID 686971; hit rate 2% among 360,000; Potency, µM (top dose mostly 46.1 µM), hits mostly cytotoxic
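Viability of IDH1-knockdown HT-1080 fibrosarcoma cells was assessed by CellTiter-Glo after 48 h at 37 °C with titrated compound; concentration-effect curves were classified by fit quality and response size.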
IL-1B inflam inh: inhibitors of inflammasome signaling (IL-1 beta secretion); THP-1 LPS/ATP IL-1B secretion, AlphaLISA, 16 h; hits give low values; hit rate 4.7% among 360,000; activity change, % at 57.5 µM; in the data active = activity change below about -50%; inconclusive = mostly about -30% to -49%
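Secreted IL-1B measured by AlphaLISA bead assay after 16 h compound exposure of THP-1 cells; compounds (final up to 57.5 uM) added 1 h before LPS (250 ng/mL) and ATP (1.25 mM) stimulation; lower signal means less secretion.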
TDP1 cell noCPT: qHTS for Inhibitors of human tyrosyl-DNA phosphodiesterase 1 (TDP1): qHTS in cells in absence of CPT. DT40 Tdp1-/- hTDP1 cells, no CPT, ATP luminescence, 48 h. Potency, µM (top dose mostly 46.2 µM), usual class: inhibitors. hit rate 15% among 420,000. AID 686978, 2013; note: nearly all actives have a fitted effect of over 55% in size
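A cellular qHTS used chicken DT40 cells lacking endogenous Tdp1 but carrying stably transfected human TDP1. Compounds were applied without camptothecin, and cell growth kinetics were judged by ATP-dependent luminescence after ≥48 hr.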
HT1080-NT tox: kills 2HG-producing HT-1080-NT fibrosarcoma cells; Potency, µM (doses to about 46.1 µM), most hits filed as cytotoxic; HT-1080-NT fibrosarcoma viability, CellTiter-Glo ATP luminescence, 48 h; hit rate 1.6% among 360,000;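 note: NT is the 2HG producing partner of a matched IDH1 knockdown line; nearly all actives have a fitted effect of over 55% in size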
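Compounds were tested in concentration-response format on HT-1080-NT cells for 48 hours at 37 degrees C. Cell viability came from CellTiter-Glo luminescence; curves were classified by r2, response magnitude and activity.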
TDP1 cell CPT: growth inhibition of DT40 Tdp1-/-;hTDP1 cells with camptothecin (screen for TDP1 inhibitors) | chicken DT40 Tdp1-/-;hTDP1 cells + 20 nM CPT, ATP luminescence, 48 h | Potency, µM (series often up to 46.2 µM), usual class: inhibitors | hit rate 12% among 420,000 | AID 686979; note: nearly all actives have a fitted effect of over 55% in size
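Chicken DT40 Tdp1-/- cells stably complemented with human TDP1 were seeded at 400 cells/well in medium containing 20 nM camptothecin, exposed to pin-transferred compounds, and grown at 37 °C for at least 48 hr. Viability was read as ATP luminescence.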
12-LOX inh: blocks human arachidonate 12S-lipoxygenase. P18054. purified 12hLO, xylenol orange hydroperoxide absorbance. Potency, µM (top dose mostly 108 µM), usual class: inhibitors. hit rate 1.1% among 580,000. AID 1671190
Target sequence (P18054 whole entry, looked up): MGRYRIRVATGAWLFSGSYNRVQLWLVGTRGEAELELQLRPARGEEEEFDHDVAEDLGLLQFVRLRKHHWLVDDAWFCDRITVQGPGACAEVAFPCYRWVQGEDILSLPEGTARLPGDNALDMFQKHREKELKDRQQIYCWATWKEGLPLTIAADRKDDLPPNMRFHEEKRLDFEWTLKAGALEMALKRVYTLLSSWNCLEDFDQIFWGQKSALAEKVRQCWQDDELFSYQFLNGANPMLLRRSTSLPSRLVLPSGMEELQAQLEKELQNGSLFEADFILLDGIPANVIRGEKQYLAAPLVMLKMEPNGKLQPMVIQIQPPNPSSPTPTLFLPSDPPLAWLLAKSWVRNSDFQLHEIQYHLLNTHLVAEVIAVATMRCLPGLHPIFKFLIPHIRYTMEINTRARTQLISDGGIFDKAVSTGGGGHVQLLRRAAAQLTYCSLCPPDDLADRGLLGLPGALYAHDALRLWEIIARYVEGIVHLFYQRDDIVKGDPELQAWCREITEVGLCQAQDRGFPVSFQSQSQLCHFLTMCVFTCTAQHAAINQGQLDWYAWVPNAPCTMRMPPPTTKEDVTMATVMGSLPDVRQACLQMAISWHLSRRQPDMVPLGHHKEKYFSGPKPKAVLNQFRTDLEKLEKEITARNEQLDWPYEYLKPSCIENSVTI
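Hydroperoxide product was detected by ferrous iron/xylenol orange as the 573 to 405 nm absorbance ratio. Arachidonic acid at 40 uM (final) was turned over for 30 min at room temperature by 150 nM human 12hLO, pH 7.0 Hepes buffer, after 15 min compound preincubation.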
A number is an active result; i = inactive; ? = inconclusive; nt = no result given; [ ] = another dose, or the depositor's remark. Unless noted, calls come from the whole dose curve; as a rule, active = well fitted curve in the direction sought with a large enough effect; inconclusive = small, poorly fitted or top-dose-only effect, or another doubt; inactive = no such curve, though single readings can be large; an effect the other way counts as inactive or inconclusive.

SMILES | HT1080 IDH1KD tx | IL-1B inflam inh | TDP1 cell noCPT | HT1080-NT tox | TDP1 cell CPT | 12-LOX inh
CCSc1nnc2n1C(C)(C)Cc1ccccc1-2 | i | i | i | i | i | i
CCC(C)n1c(=N)c(C(=O)NCc2ccccc2)cc2c(=O)n3cc(C)ccc3nc21 (stereo not drawn) | nt | nt | 16µM | nt | ? | ?
COc1ccc(Cl)cc1NC(=O)c1cc(=O)c2cc(C)ccc2o1 | nt | nt | nt | nt | nt | i
CCN(CC)c1nc2ccccc2nc1C(=O)Nc1cc(OC)c(OC)c(OC)c1 | nt | nt | 13µM | nt | 16µM | i
Cc1onc(-c2ccccc2)c1C(=O)NC(=S)Nc1sc2c(c1C#N)CCC(C)C2 (stereo not drawn) | i | i | ? | i | ? | i
CCOc1ccc(C(=O)Nc2ccc(-c3cn4ccc(C)nc4n3)cc2)cc1OCC | nt | nt | nt | nt | nt | i
COC(=O)c1ccc2c(c1)nc1n2[C@@H](CNC(C)=O)COC1 | nt | nt | nt | nt | nt | i
CCOC(=O)C1=C(C)N=c2s/c(=C/c3cccc([N+](=O)[O-])c3O)c(=O)n2C1c1ccccc1 (stereo not drawn) | i | i | 16µM | i | 13µM | ?
Cc1ccc(S(=O)(=O)N2CCCCC2)cc1C(=O)N1C(C)CCCC1C (stereo not drawn) | i | i | 13µM | i | ? | i
Cc1ccc(CSc2nnc(COc3ccc(Cl)c(C)c3)n2C)cc1 | nt | nt | nt | nt | nt | i
Cc1ccc(-c2noc(CSc3nnc4ccccn34)n2)cc1 | nt | nt | nt | nt | nt | i
c1cncc(-c2nc(NCC3COc4ccccc4O3)c3ccccc3n2)c1 (stereo not drawn) | ? | -78 | ? | ? | 18µM | ?
CSc1ccc(S(=O)(=O)NCC(=O)OCC(=O)N2CC(C)CC(C)C2)cc1[N+](=O)[O-] (stereo not drawn) | i | i | i | i | i | ?
Nc1nc(N)c(N=Nc2ccc(S(N)(=O)=O)cc2)c(=O)[nH]1 | i | i | i | i | i | 40µM
CCOc1ccc(/C=C2\SC(=S)N(CC(=O)NCCCN3CCOCC3)C2=O)cc1 | i | i | i | i | i | ?
Cc1cccc(C(C)(C)C)c1OCCCCN1CCCC1 | ? | i | 23.1µM | i | ? | ?
CCCOC1(NC(=O)c2ccccc2)C(C)=CC(=O)C=C1C | i | i | ? | i | 23µM | i
Cc1csc(NC(=O)CCc2ncc(-c3ccc(C)c(C)c3)o2)n1 | nt | nt | nt | nt | nt | i
COc1cccc(C(=O)Nc2cccc(C(=O)OCc3cc(=O)n4c5c(sc4n3)CCCC5)c2)c1 | nt | nt | 18µM | nt | ? | i
CCOC(=O)CCNC(=O)N1CCC(Cc2noc(-c3ccncc3)n2)C1 (stereo not drawn) | nt | nt | nt | nt | nt | i
COc1cc(/C=C(\C#N)c2ccccn2)cc(OC)c1O | i | i | ? | i | 9.2µM | ?
O=C(CNC(=O)c1ccccc1F)N/N=C/c1cc(Br)ccc1OC(=O)/C=C/c1ccco1 | 4.6µM | i | 5.2µM | i | 3.7µM | i
CCN(Cc1ccc(OC)c(OC)c1)C(=O)c1cc2ccccc2oc1=O | nt | nt | nt | nt | nt | i
CC(C)NC(=O)N(C)C[C@H]1Oc2ccc(NC(=O)CCC(F)(F)F)cc2C(=O)N([C@H](C)CO)C[C@@H]1C | i | i | i | i | i | i
CC(=O)NCCNC(=O)Cn1c(C)c(Br)c2ccccc21 | nt | nt | nt | nt | nt | i
SMILES | HT1080 IDH1KD tx | IL-1B inflam inh | TDP1 cell noCPT | HT1080-NT tox | TDP1 cell CPT | 12-LOX inh
CCc1ccc(NC(=O)c2sc3nc4n(c(=O)c3c2C)CCC4)cc1 | i | i | i | i | i | i
CCc1cc(-c2nnn(-c3cc(C(C)C)ccc3C)c2CC)ccc1-c1cn(CCc2c[nH]c3ccccc23)nn1 | ? | i | ? | i | 23.1µM | i
Cc1ccc(-c2ocnc2C(=O)Nc2ccc(C)c(Cl)c2)o1 | nt | nt | nt | nt | nt | i
C(=N\Nc1nc2ccccc2[nH]1)/c1cccc2cccnc12 | ? | i | 2.9µM | ? | 2.6µM | i
CCOC(=O)C1CCN([C@H]2CS(=O)(=O)C[C@@H]2S(=O)(=O)c2ccc(C)cc2)CC1 | nt | nt | nt | nt | nt | i
Cc1cc(S(=O)(=O)NCc2nc(N3CCCC3)c3cc(Cl)ccc3n2)c(C)s1 | nt | nt | i | nt | i[9.04 µM] | i
CCN1CCCC1CN(Cc1cc2c(C)cc(C)cc2[nH]c1=O)C(=O)NC1CCCCC1 (stereo not drawn) | ? | -67 | ? | ? | 23µM | ?
